Results taken from PubChem BioAssay.
Activity calls are given as the source filed them.

Key:
[1] = tested on: Human papillomavirus type 1a protein E7 (residues 44-93); experiment: small molecules binding HPV E7 44-93 – biochemical, small-molecule microarray, residues 44-93, 635 nm fluorescence, primary screen (AID 1108); details: fluorescence 635 nm, higher = more signal;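 further: E7 fragment applied at 1 µg/mL in TBST for 1 h at 4 C; score combines spot fluorescence with its signal to noise ratio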
[2] = hepatitis C replication reporter changes, two-sided – Huh7 cells, luciferase reporter, HCV replication inhibitor project, primary screen (AID 1109); details: Huh7 HCV replicon luciferase reporter, 48 h; higher = more signal;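 further: huh7 hepatoma cells harbouring a luciferase neomycin HCV replicon reporter; luciferase luminescence as measure of HCV replicon replication; test concentration not given here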
[3] = target: Left-right determination factor 2 (Homo sapiens) (UniProt O00292); experiment: small molecules binding LEFTY2 protein – biochemical, small-molecule microarray, 635 nm fluorescence scan, primary screen (AID 1110); details: higher = more signal
[4] = target: Calmodulin-1 (Homo sapiens) (UniProt P0DP23); experiment: small molecules binding calmodulin-1 with EGTA – biochemical, small-molecule microarray, Cy5-labelled CALM1, profiling panel (AID 1111); details: Cy5-CALM1 binding fluorescence, higher = more signal;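 further: labelled calmodulin applied in Tris saline Tween buffer holding calcium plus EGTA and DTT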
[5] = target: Calmodulin-1 (Homo sapiens) (UniProt P0DP23); experiment: small molecules binding Ca-loaded calmodulin-1 – biochemical, small-molecule microarray, Cy5-labelled CALM1, plus calcium, artefact control for SMM control-protein annotation, profiling panel (AID 1112); details: Cy5-CALM1 binding fluorescence, higher = more signal;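 further: score merges spot fluorescence with signal to noise from triplicate slides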
[6] = probe aWnt5a binding to arrayed compounds – biochemical, biotinylated probe, 635/667 nm fluorescence, primary screen (AID 1113); details: small-molecule microarray, higher = more signal;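 further: score merges 667 nm fluorescence intensity with signal-to-noise per printed feature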
[7] = probe aShh binding to arrayed compounds – biochemical, biotinylated probe, 635/667 nm fluorescence, primary screen (AID 1114); details: small-molecule microarray, higher = more signal;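 further: probe is biotin-labelled aShh protein from a stem cell growth factor screen; measures binding of labelled protein to compounds printed on the slide; score merges feature fluorescence at 667 nm with signal-to-noise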
[8] = probe aNog binding to arrayed compounds – biochemical, biotinylated probe, 635/667 nm fluorescence, primary screen (AID 1115); details: small-molecule microarray, higher = more signal;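 further: probe is biotinylated aNog protein used at 0.15 µg/mL for 1 h at 4 C; z-score combines 667 nm fluorescence of each spot with its signal to noise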
[9] = target: Torsin-1A-interacting protein 1 (Homo sapiens) (UniProt Q5JTV8); experiment: compound microarray binding of lysate hLAP1 – cell lysate, small-molecule microarray, COS7 lysate, 635/667 nm fluorescence, primary screen (AID 1116); details: 635 nm fluorescence, higher = more signal
[10] = target: Alpha-bungarotoxin (Bungarus multicinctus) (UniProt P60615); experiment: compounds binding labelled alpha-BTX control protein – biochemical, small-molecule microarray, Alexa647 label, 635/667 nm fluorescence, artefact control for SMM control protein annotation, profiling panel (AID 1117); details: alpha-BTX-A647 binding fluorescence, higher = more signal
[11] = target: Albumin (Bos taurus) (UniProt P02769); experiment: compounds binding labelled BSA control protein – biochemical, small-molecule microarray, Alexa647 label, 635/667 nm fluorescence, artefact control for SMM control protein annotation, profiling panel (AID 1118); details: BSA-A647 binding, fluorescence 635 nm, higher = more signal;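 further: score merges 667 nm emission intensity and signal-to-noise per printed compound spot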
[12] = probe aXIP binding to arrayed compounds – biochemical, NeuroSMM set, 635/667 nm fluorescence, primary screen (AID 1119); details: small-molecule microarray, higher = more signal, called active from +8 up or from −8 down;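 further: probe is the protein aXip251-270 applied at 1 µg/mL to compound-printed slides; binding of probe to printed compounds measured as 667 nm fluorescence plus signal to noise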
[13] = probe aNOTCH3 binding on compound microarray – biochemical, small-molecule microarray, 635/667 nm fluorescence, primary screen (AID 1120); details: higher = more signal;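 further: probe is a biotin-tagged antibody raised against NOTCH3 rather than NOTCH3 protein; score merges spot fluorescence near 667 nm with spot signal to noise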
[14] = probe aNOTCH2 binding on compound microarray – biochemical, small-molecule microarray, 635/667 nm fluorescence, primary screen (AID 1121); details: higher = more signal;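 further: score merges feature fluorescence read at 667 nm with its signal to noise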
[15] = target: Carbonic anhydrase 2 (Homo sapiens) (UniProt P00918); experiment: compounds binding carbonic anhydrase 2 – biochemical, small-molecule microarray, Alexa647-labelled CAII, profiling panel (AID 1122); details: CAII-A647 binding fluorescence, higher = more signal
[16] = COS7 lysate on small-molecule microarray, probe aHis, 635 nm (AID 1123); details: COS7 cell lysate, fluorescence, higher = more signal;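 further: z-score combines 667nm fluorescence intensity with signal-to-noise per printed compound spot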
[17] = probe aLAP1 signal on lysate-treated microarray – cell lysate, small-molecule microarray, COS7 lysate, primary screen (AID 1124); details: probe aLAP1, fluorescence, higher = more signal;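 further: lysate comes from COS7 cells expressing LAP1 and is applied at 0.3 µg/mL; score merges spot fluorescence near 667 nm with signal-to-noise over triplicate slides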
[18] = tested on: Sam68 (KHDRBS1); experiment: compounds binding KHDRBS1 protein – biochemical, small-molecule microarray, 635 nm fluorescence, primary screen (AID 1125); details: higher = more signal;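 further: score merges 667 nm channel intensity with signal to noise over triplicate slides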
[19] = tested on: Chordin-like protein 2 (CHRDL2); experiment: compounds binding chordin-like 2 – biochemical, small-molecule microarray, 635 nm fluorescence, primary screen (AID 1126); details: fluorescence 635 nm, higher = more signal;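 further: printed compound slides probed with Chrdl2 protein at 4 µg/mL for 1 h at 4 C; score merges 667 nm emission intensity with signal to noise over three replicate slides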
[20] = target: Concanavalin-A (Canavalia ensiformis) (UniProt P02866); experiment: compounds binding concanavalin A lectin – biochemical, small-molecule microarray, Alexa647 label, 635 nm, artefact control for SMM control protein annotation, primary screen (AID 1127); details: ConA-A647 binding fluorescence, higher = more signal;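 further: z combines 667 nm emission intensity with signal-to-noise across three replicate slides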
Chain of Concanavalin-A (Canavalia ensiformis) (P02866 whole entry, looked up): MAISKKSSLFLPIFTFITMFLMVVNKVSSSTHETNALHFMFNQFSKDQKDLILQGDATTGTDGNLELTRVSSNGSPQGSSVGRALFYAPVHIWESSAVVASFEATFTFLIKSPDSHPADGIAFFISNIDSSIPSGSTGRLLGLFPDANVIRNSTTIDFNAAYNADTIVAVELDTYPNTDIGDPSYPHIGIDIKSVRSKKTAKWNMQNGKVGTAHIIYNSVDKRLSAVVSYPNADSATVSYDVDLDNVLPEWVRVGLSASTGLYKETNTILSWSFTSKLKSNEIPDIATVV

Chain of Albumin (Bos taurus) (P02769 whole entry, looked up): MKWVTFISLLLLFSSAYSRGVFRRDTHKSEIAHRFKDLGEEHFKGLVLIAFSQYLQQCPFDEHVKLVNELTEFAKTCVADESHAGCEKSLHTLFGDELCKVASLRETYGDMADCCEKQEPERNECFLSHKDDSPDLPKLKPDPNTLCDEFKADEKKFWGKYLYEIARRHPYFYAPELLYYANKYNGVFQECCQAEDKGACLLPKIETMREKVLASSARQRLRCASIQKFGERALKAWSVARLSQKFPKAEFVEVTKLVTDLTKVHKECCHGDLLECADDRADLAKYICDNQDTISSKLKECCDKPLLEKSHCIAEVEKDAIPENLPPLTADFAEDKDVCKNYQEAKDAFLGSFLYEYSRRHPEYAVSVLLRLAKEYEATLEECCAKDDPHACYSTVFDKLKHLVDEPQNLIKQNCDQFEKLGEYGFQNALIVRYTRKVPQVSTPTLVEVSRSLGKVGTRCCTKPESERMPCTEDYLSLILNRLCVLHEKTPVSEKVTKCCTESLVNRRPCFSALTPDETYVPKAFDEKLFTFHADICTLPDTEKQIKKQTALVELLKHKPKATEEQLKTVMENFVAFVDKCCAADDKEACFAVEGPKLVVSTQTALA
Chain of Left-right determination factor 2 (Homo sapiens) (O00292 whole entry, looked up): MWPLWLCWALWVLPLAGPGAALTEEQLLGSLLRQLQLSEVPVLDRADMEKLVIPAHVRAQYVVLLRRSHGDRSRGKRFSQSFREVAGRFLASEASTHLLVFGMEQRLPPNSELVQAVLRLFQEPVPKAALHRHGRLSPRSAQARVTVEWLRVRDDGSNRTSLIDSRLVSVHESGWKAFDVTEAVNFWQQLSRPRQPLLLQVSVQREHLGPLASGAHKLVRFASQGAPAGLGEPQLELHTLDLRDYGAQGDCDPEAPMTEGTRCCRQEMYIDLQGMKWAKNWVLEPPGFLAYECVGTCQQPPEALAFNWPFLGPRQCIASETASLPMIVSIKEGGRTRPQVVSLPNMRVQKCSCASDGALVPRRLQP
Chain of Torsin-1A-interacting protein 1 (Homo sapiens) (Q5JTV8 whole entry, looked up): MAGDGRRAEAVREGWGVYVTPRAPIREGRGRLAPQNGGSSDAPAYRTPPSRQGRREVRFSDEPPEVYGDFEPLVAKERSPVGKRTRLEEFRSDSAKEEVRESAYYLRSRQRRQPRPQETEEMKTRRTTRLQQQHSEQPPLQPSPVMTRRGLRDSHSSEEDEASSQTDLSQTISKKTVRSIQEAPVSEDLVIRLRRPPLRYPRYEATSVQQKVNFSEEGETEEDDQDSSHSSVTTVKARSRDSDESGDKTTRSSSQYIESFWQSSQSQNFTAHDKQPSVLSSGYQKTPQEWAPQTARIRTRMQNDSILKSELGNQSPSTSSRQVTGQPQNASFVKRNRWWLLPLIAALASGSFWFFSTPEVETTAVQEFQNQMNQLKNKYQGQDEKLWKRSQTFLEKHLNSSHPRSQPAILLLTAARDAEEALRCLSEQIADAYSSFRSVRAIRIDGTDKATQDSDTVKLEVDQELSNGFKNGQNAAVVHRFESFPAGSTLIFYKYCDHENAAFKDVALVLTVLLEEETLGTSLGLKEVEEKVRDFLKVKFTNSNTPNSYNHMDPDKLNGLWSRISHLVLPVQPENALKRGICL
Chain of Alpha-bungarotoxin (Bungarus multicinctus) (P60615 whole entry, looked up): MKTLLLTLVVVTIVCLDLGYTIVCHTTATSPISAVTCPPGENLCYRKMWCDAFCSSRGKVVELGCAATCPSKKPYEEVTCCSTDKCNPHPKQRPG

| Structure (SMILES) | composite z-score [1] | z-score [2] | composite z-score [3] | composite z-score [4] | composite z-score [5] | composite z-score [6] | composite z-score [7] | composite z-score [8] | composite z-score [9] | composite z-score [10] | composite z-score [11] | composite Z-score [12] | composite z-score [13] | composite z-score [14] | composite z-score [15] | composite z-score [16] | composite z-score [17] | composite z-score [18] | composite z-score [19] | composite z-score [20] |
| --- | --- | --- | --- | --- | --- | --- | --- | --- | --- | --- | --- | --- | --- | --- | --- | --- | --- | --- | --- | --- |
| COc1ccc(C#Cc2ccc3c(c2)[C@]2(C(=O)N3)[C@H](C(=O)N3CCCCCCC3)[C@H]3C(=O)O[C@H](c4ccccc4)[C@H](c4ccccc4)N3[C@@H]2c2ccc(O)cc2)cc1 | 0.871 | -0.764 | 0.536 | 1.51 | 0.426 | 0.19 | 0.162 | 2.3 | 2.85 | 1.22 | 0.796 | 4.74 (inactive) | 0.888 | 0.0488 | 0.594 | 2.9 | 1.25 | 1.3 | 0.573 | 0.977 |
| CC1CC/C=C\[C@H]2OC34C=CCN(C(C)(C)C)C(=O)[C@H]3N(C(CO)C(C)C)C(=O)[C@@H]4C2C(=O)O1 (stereo not given in full) | -1.26 | 0.434 | 0.272 | -0.745 | -0.554 | -0.0882 | 0.0469 | -0.316 | 0.952 | -0.62 | -0.667 | 0.148 (inactive) | -0.0647 | -0.0974 | 0.867 | 1.37 | 0.876 | 0.117 | -0.165 | -0.268 |
| COCCCNC(=O)[C@@]1(c2ccc([N+](=O)[O-])cc2)CC(=O)N(C(C)C)[C@@H]1c1ccc(CO)cc1 | -1.48 | 0.198 | -0.195 | -1.61 | -0.129 | 0.0559 | -0.211 | -0.261 | 1.94 | 1.88 | 0.224 | -0.786 (inactive) | -0.424 | -0.0282 | 0.729 | 0.198 | 1.25 | 0.353 | 0.454 | -1.5 |
| CCOC(=O)C1=C[C@@H](C(C)(C)C)N(S(=O)(=O)c2ccc(C)cc2)[C@H]1c1ccccc1 | 0.834 | -2.05 | 0.561 | 1.99 | 0.838 | 0.0873 | 0.0469 | 0.109 | 1.26 | 1.11 | 0.907 | 0.265 (inactive) | 0.176 | -0.0836 | 0.343 | 0.29 | 0.931 | 1.31 | -0.196 | 0.94 |
| COc1cccc(/C=C(\C#N)C(=O)Nc2c(C)n(C)n(-c3ccccc3)c2=O)c1 | 1.11 | -0.479 | 0.303 | 1.27 | 0.0209 | -0.0894 | -0.223 | -0.0899 | 0.569 | 1.19 | 0.998 | -0.359 (inactive) | -0.053 | -0.0454 | 0.767 | 0.366 | -0.0921 | 0.949 | -0.194 | 1.14 |
| COCCOC(=O)N1C(=O)[C@@]2(c3cc(C#CCNC(N)=O)ccc31)[C@H](c1ccc(OCCO)cc1)N1[C@H](c3ccccc3)[C@H](c3ccccc3)OC(=O)[C@H]1[C@@H]2C(=O)NC[C@H](O)c1ccccc1 | 1.26 | -0.711 | 0.799 | 1.22 | 0.226 | -0.0792 | -0.138 | 1.21 | 0.878 | 1.61 | 0.633 | -0.524 (inactive) | 0.206 | -0.013 | 0.225 | 0.0755 | 0.442 | 1.29 | 0.84 | 1.14 |
| O=C(O)[C@@H]1C[C@@H]2C(=O)N3CCC[C@H]3C(=O)N2[C@@H]1c1cccc(OCCO)c1 | 1.49 | -0.444 | 1.56 | 1.69 | 0.815 | 0.94 | 2.65 | 3.05 | 3.85 | 2.99 | 0.778 | 2.44 (inactive) | 1.56 | 1.07 | 0.849 | 4.04 | 1.04 | 1.33 | 1.11 | 1.24 |
| CN(C)CCCCNC(=O)[C@H]1C[C@H]2C(=O)N[C@@H](CCCC[N+](C)(C)C)C(=O)N2[C@H]1c1ccc(O)cc1 | -1.55 | -0.027 | -0.0658 | -0.0691 | -0.441 | -0.208 | -0.2 | -0.253 | -0.511 | 0.15 | -0.165 | 0.261 (inactive) | -0.208 | 0.2 | 0.716 | -0.287 | 0.106 | -0.863 | -0.187 | 0.343 |
| CC=CC(O)C1C=CC2C(=O)NC(=O)C2N1Nc1ccccn1 (stereo not given) | 0.434 | 0.634 | 0.44 | -0.242 | -1.1 | -0.254 | -0.0211 | 0.342 | 0.372 | 0.439 | 0.456 | 0.289 (inactive) | -0.0362 | -0.112 | 0.463 | 0.717 | 0.654 | 0.463 | 1.04 | 0.855 |
| COC(=O)C1=CC(CCCO)=CC(C)N(Cc2cccc(OC(F)(F)F)c2)C=C1C(=O)OC (stereo not given) | 1.35 | -0.307 | -0.708 | 1.02 | 1.15 | -0.0643 | 0.0929 | 0.716 | 0.595 | 0.498 | 1.03 | -0.288 (inactive) | 0.147 | -0.0743 | 0.8 | 2.63 | 0.348 | 1.27 | -0.595 | 0.355 |
| O=C1NC(=O)C2C1C=CC(C(O)c1ccccn1)N2Nc1ccc(Cl)cc1Cl (stereo not given) | 0.553 | 0.812 | 0.0905 | 1.46 | 0.819 | -0.16 | 0.171 | 0.383 | 0.422 | -0.0671 | 1.02 | 0.222 (inactive) | 0.0773 | 0.0554 | 0.815 | 3.23 | 0.048 | 0.25 | -0.44 | 0.786 |
